Bioassay records from PubChem BioAssay.
LGR2 inh: Drosophila LGR2 receptor signaling inhibition; inhibition, % at 9.99 µM; 380,000 tested, 0.35% active; HEK293 LGR2, CRE-luciferase, bursicon-stimulated, 4 h; AID 720647;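 active means drop in luminescence signal, shown as inhibition above about 50% in the replicate tests, limit read from the data, passing the limit was not always enough; inconclusive means probably only some replicates passing the limit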;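 further: agonist challenge used bursicon conditioned medium at about half maximal strength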
TWEAK-Fn14 inh: blocks TWEAK-Fn14 interaction in a reporter cell assay | TWEAK-stimulated Fn14 reporter cells, luciferase luminescence, 8 h | inhibition, % at 10 µM | 360,000 tested, 2% active | AID 1159606; in the data active means inhibition above about 50%
EWS-Fli inh: blocks EWS/Fli oncoprotein-driven transcription; A673 NR0B1-luciferase reporter, viability-normalised; inhibition, % at 12.6 µM; 350,000 tested, 0.67% active; AID 651661;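 active means mean inhibition of at least 50% after viability correction, with every replicate also passing that limit; inconclusive means mean reaches 50% but only one of two replicates passes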;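 further: firefly luciferase signal divided by Alamar Blue viability fluorescence both relative to DMSO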
TROY signal inh: blocks TROY-dependent signaling in reporter cells; Q293 LMP1-TROYcd NF-kB luciferase reporter, 4 h; inhibition, % at 10 µM; 360,000 tested, 0.98% active;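 active means compounds whose plate-normalised and pattern-corrected inhibition of the luciferase reporter signal at the single screening dose is 50% or more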
CF NFkB block: blocks PAF-induced NF-kB reporter in cystic fibrosis cells; 360,000 tested, 0.86% active; KKLEB NF-kB-GFP reporter, GFP fluorescence overnight; inhibition, % at 5 µM;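 active means at least 50% inhibition at 5 µM, scaled per plate between neutral and stimulator controls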;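 further: PAF is a Pseudomonas aeruginosa culture filtrate used as stimulus; plate controls were PAF-stimulated DMSO wells for no effect and unstimulated DMSO wells for full effect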
KKLEB cytotox: reduces viability of KKLEB cystic fibrosis airway cells; 360,000 tested, 0.36% active; KKLEB CF airway cells viability, ATPlite luminescence, overnight; hits give low values; cells stimulated with P. aeruginosa culture filtrate; activity change (cytotoxicity), % at 5 µM;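 active means corrected activity change at or below -50% at 5 µM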
* marks the source's active call; other numbers are inactive results; ? = inconclusive; · = no result given. Shown are actives, neighbours in structure and some others; about 2.6% of the full set was active somewhere.

SMILES | LGR2 inh | TWEAK-Fn14 inh | EWS-Fli inh | TROY signal inh | CF NFkB block | KKLEB cytotox
CN(C)CC(=O)N1CC(=O)N2[C@@H](CO)[C@H](c3ccc(/C=C/c4ccccc4)cc3)[C@@H]2C1 | -10 | · | -2 | · | · | ·
O=C(NC1CCCCC1)c1ccc2c(c1)OCO2 | -26 | -19 | -98 | -28 | -10 | -4
COC(=O)C(C#N)C(=C1C(=O)CC(C)(C)CC1=O)c1ccc(O)cc1 (stereo not given) | · | -2 | · | 10 | -6 | -50*
O=c1c2cc([N+](=O)[O-])cc([N+](=O)[O-])c2[nH]n1-c1ccccc1 | · | 3 | -14 | 4 | -14 | 4
O=C(OCc1cnc(Cl)s1)c1ccccc1Cl | · | -26 | · | -33 | -3 | -3
CCCc1cn(CC[C@H]2CC[C@@H](NC(=O)C3CCOCC3)[C@H](CO)O2)nn1 | 3 | · | 1 | · | · | ·
NNC(=S)NC1CC2CC1C1C=CCC21 (stereo not given) | 0 | 77* | 6 | 70* | 6 | -12
NS(=O)(=O)c1ccc(-c2ccc(/C=N/Nc3ccc(C(=O)O)cc3)o2)cc1 | -15 | 50* | 13 | 16 | 4 | 9
O=c1c2ccccc2sc2ccc(C#CC3(O)CCCCC3)cc12 | 100* | 107* | 89* | 92* | -25 | -85*
CCN1/C(=C/c2ccc3cc(C)cc(C)c3[n+]2CC)Sc2cc(C)ccc21 | 82* | 34 | 76* | 31 | -245 | -53*
COc1ccc(NC(=O)/C(Cl)=C(/Cl)S(=O)Cc2ccc(Cl)cc2)cn1 (stereo not given) | 101* | 101* | 74* | 90* | 87* | -88*
CCCCCCCCCS(=O)(=O)N/N=C/c1cccc([N+](=O)[O-])c1 | -14 | 18 | · | 51* | 12 | 6
Cc1ccc(/C=C/C(=O)c2c(C)nc3ccccn23)cc1 | · | 52* | · | -35 | 18 | -9
O=C(C[C@@H]1C[C@H]2c3cc(NC(=O)c4cccnc4)ccc3O[C@H]2[C@H](CO)O1)NCCc1ccccc1 | -9 | · | -1 | · | · | ·
CN(C)c1ccc(/C=C2/SC(=O)N(CCN=C3NS(=O)(=O)c4ccccc43)C2=O)cc1 | -20 | -30 | -31 | -47 | 10 | -12
O=S(=O)(Nc1cc(Cl)ccc1-n1cncn1)c1ccccc1Cl | 0 | 6 | -1 | 10 | 10 | 2
O=C(C[C@H]1C=C[C@@H](NC(=O)c2ccccc2)[C@@H](CO)O1)NCc1ccncn1 | -12 | · | -5 | · | · | ·
COc1ccccc1NC(=O)N1CCCCN2[C@H](CO)[C@@H](c3ccc(C#CC4CCCC4)cc3)[C@@H]2C1 | -1 | · | -1 | · | · | ·
Cc1cccc(-c2ccc([C@@H]3[C@H](CO)N4CCCCN(C(=O)NC(C)C)C[C@@H]34)cc2)c1 | 3 | · | 1 | · | · | ·
CC(C)N1C(=O)/C(=C\c2nc3ccccc3c(=O)[nH]2)c2ccccc21 | 98* | 68* | 14 | 15 | 21 | 2
CC(C(Sc1ccccc1N)c1ccccc1)[N+](=O)[O-] (stereo not given) | · | -25 | -1 | 55* | 4 | -16
CO[C@H]1CN(C)C(=O)c2cc(NC(=O)NC(C)C)ccc2OC[C@H](C)NC[C@H]1C | -7 | · | 1 | · | · | ·
C[C@@H]1CN([C@@H](C)CO)C(=O)c2cc(C#Cc3ccccc3)cnc2O[C@H]1CN(C)C(=O)CN(C)C | 14 | · | -5 | · | · | ·
Cc1ccc2oc(-c3ccc(NC(=O)c4cccnc4)cc3)nc2c1 | -7 | 56* | · | 13 | -2 | 13
Cc1ccc(-c2cc(NC=O)c3ncc(-c4cccc(C(=O)N(C)C)c4)n3c2)cc1 | -6 | 4 | 14 | -2 | -7 | -27
SMILES | LGR2 inh | TWEAK-Fn14 inh | EWS-Fli inh | TROY signal inh | CF NFkB block | KKLEB cytotox
CC(C)Cc1ccc(CN2CC[C@@H](NS(=O)(=O)c3ccccc3)C2)cc1 | · | · | -1 | · | · | ·
c1ccc2cc(N3CCCCC3)ccc2c1 | -37 | -47 | -38 | -11 | 0 | -5
CO[C@H]1CN(C)C(=O)c2cc(NC(=O)c3ccc(-c4ccccc4)cc3)ccc2OC[C@@H](C)NC[C@H]1C | 16 | · | 7 | · | · | ·
CN1N=C2c3ccccc3CCC2C1c1ccc(Cl)cc1 (stereo not given) | -99 | 54* | -66 | 40 | 13 | -13
CC=Cc1ccc2n(c1=O)C[C@H]1[C@H](CO)[C@@H](C(=O)NCCc3cn(C)cn3)N(C(=O)CC)[C@@H]21 (mixture of isomers) | -5 | · | -5 | · | · | ·
CNC[C@H]1Oc2ccc(NC(=O)NC3CCCCC3)cc2C(=O)N([C@H](C)CO)C[C@H]1C | -16 | · | -13 | · | · | ·
C[C@H](CO)N1C[C@H](C)[C@H](CN(C)CC2CCCCC2)Oc2c(NC(=O)Nc3ccccc3)cccc2C1=O | 10 | · | 23 | · | · | ·
O=C(C1CC1)N1CC2(C1)[C@H](c1ccccc1)[C@H](CO)N2C(=O)c1cccnc1 | -7 | · | 6 | · | · | ·
O=c1c2c(nc3n1CCCCC3)sc1c(O)c(Br)ccc12 | ? | 68* | 7 | 36 | -2 | 0
O=C(C1CCOCC1)N1C[C@H]2[C@@H](c3ccccc31)[C@@H](CO)N2C(=O)Cc1ccccn1 | -4 | · | -3 | · | · | ·
CC(C)c1ccc(S(=O)(=O)/N=C2/C=C(Sc3ncn[nH]3)C(=O)c3ccccc32)cc1 | · | 92* | · | 62* | 84* | -49
CCc1ccccc1OCCCCN1CCCCC1 | 2 | 5 | 3 | -10 | 9 | -7
COc1ccc(S(=O)(=O)N2CCCCN3[C@H](CO)[C@H](c4ccc(-c5cccnc5)cc4)[C@@H]3C2)cc1 | 58* | · | · | · | · | ·
